Sampled rows, rich in hits. Any-hit rate of the full collection: about 2.8%.
ATXN2 expr inh: reduces ATXN2 reporter expression in HEK-293 cells; HEK-293 ATXN2-luciferase reporter, luminescence, 24 h; Potency, µM (series often up to 57 µM), for the others: top-dose activity change, negative = inhibition, actives largely listed as inhibitors; 0.72% of 360,000 active; note: potency is the fitted concentration of half-maximal effect; % is set by controls: 0 for no effect and ±100 for the full control effect; nearly all actives have a fitted effect of over 55% in size
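qHTS (up to 57 uM final) was run with 24 h compound exposure of reporter cells at 37 °C. Each well was multiplexed: SteadyGlo luminescence measured ATXN2-luciferase expression after a fluorogenic Gly-Phe-AFC viability readout (25 uM final).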
Six1-Eya2 blk: inhibitors of human Six1/Eya2 interaction | Q15475+O00167 | AlphaScreen GST-Six1/His-Eya2 binding, biochemical; hits give low values | activity change, % (concentration not given with the values) | 0.56% of 360,000 active | AID 651725; in the data active = activity change below about -65%; inconclusive = mostly about -30% to -63%; note: % is set by controls: 0 for no effect and ±100 for the full control effect
Target sequence (O00167 whole entry, looked up): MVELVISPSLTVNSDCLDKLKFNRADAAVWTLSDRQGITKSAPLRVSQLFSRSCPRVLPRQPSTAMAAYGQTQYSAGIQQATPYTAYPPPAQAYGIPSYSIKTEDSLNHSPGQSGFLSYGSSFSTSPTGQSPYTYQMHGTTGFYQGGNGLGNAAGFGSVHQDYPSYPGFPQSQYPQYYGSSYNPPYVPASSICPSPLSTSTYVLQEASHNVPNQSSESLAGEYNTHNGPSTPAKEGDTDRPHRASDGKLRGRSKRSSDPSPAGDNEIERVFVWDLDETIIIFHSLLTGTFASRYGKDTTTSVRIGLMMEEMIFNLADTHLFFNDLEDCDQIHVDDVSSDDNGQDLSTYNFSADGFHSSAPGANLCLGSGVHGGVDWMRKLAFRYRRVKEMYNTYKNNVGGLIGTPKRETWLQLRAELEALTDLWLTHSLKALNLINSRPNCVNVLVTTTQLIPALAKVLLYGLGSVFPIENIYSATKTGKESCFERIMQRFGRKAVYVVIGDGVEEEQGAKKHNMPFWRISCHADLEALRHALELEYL
Target sequence (Q15475 whole entry, looked up): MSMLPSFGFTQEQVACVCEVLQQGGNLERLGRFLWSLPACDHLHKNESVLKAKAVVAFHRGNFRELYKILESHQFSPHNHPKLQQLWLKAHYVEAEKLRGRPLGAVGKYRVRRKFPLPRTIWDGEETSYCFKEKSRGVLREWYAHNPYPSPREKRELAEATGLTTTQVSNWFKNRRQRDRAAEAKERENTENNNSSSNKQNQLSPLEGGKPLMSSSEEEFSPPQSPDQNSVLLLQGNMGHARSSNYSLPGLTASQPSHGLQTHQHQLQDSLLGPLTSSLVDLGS
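Compounds are tested against tagged Six1 and Eya2 proteins bridged by glutathione donor and nickel acceptor beads; after a one-hour incubation at 37 °C without light, AlphaScreen emission is recorded.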
CtBP-E1A inh: inhibitors of CtBP/E1A interaction; 0.49% of 340,000 active; AlphaScreen GST-E1A/His-CtBP binding, 1536-well; hits give low values; activity change, % (no concentration beside the values); in the data active = activity change below about -65%; inconclusive = mostly about -30% to -63%; note: % is set by controls: 0 for no effect and ±100 for the full control effect
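Homogeneous bead-based format: GST-tagged E1A captured on glutathione donor beads, His-tagged CtBP on nickel acceptor beads; compounds precede bead addition by 2 h at 37 °C.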
HepG2 tox: counter-screen for TGF-b inhibitors: cytotoxicity in HepG2 cells; HepG2 CAGA-GFP viability, ATP luminescence, 18 h; 0.76% of 410,000 active; Potency, µM (highest dose often 46.1 µM), inactives show at the top dose activity change, negative = cytotoxicity, actives largely listed as cytotoxic; AID 588856; note: potency is the fitted concentration of half-maximal effect
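HepG2 CAGA-GFP cells (1000/well, DMEM with 1% FBS) received compound, then TGF-beta at 500 pg/mL final, and were incubated 18 hours at 37 degrees C. Viability was read by CellTiter-Glo luminescence. Media-only wells were set as complete cell-killing and DMSO as no toxicity.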
TGFb inhibitor: inhibitors of TGF-b signaling; 1.2% of 410,000 active; HepG2 CAGA-GFP TGF-b/SMAD3 reporter, GFP fluorescence, 18 h; TGF-beta stimulated, 500 pg/mL final; Potency, µM (highest dose often 46.1 µM), for inactives: at the top dose activity, negative = inhibition, usual class: inhibitors; AID 588855; note: potency is the fitted concentration of half-maximal effect; % is set by controls: 0 for no effect and ±100 for the full control effect; nearly all actives have a fitted effect of over 65% in size
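Smad-responsive CAGA-GFP expression was quantified in HEPG2 cells exposed to compounds and 500 pg/mL final TGF-beta for 18 h at 37 degrees C; unstimulated wells defined full inhibition.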
S2 tox: cell viability loss in ATXN counter-screen | S2 cells (HEK-293 line with an ATXN2-luciferase reporter) viability, CellTiter-Fluor protease fluorescence, 24 h | 0.49% of 400,000 active | Potency, µM (top dose mostly 56.7 µM), usual class: cytotoxic; note: potency is the fitted concentration of half-maximal effect; nearly all actives have a fitted effect of over 40% in size
Numbers without * were called inactive. Unless noted, calls come from the whole dose curve; as a rule, active = well fitted curve in the direction sought with a large enough effect; inconclusive = small, poorly fitted or top-dose-only effect, or another doubt; inactive = no such curve, though single readings can be large; an effect the other way counts as inactive or inconclusive.

Screening NS(=O)(=O)c1ccc(Sc2nc3ccccc3s2)c([N+](=O)[O-])c1 returned ATXN2 expr inh inconclusive, Six1-Eya2 blk -0.8, CtBP-E1A inh -2.8, HepG2 tox 12.6µM*, TGFb inhibitor inconclusive and S2 tox inactive.
`CC(C)N(Cc1ccccc1)C(=O)c1cc2ccc3cccnc3c2[nH]1` gave HepG2 tox -37.9% and TGFb inhibitor 11.2µM*.
CS(=O)(=O)c1ccc(-c2ccc3c(c2)CC(CNC(=O)C2(N4CCOCC4)CCCCC2)O3)cc1 (stereo not drawn) was read as S2 tox inactive.
Screening COc1cc2c3nnc(-c4ccccc4)c-3cn(Cc3ccc(F)cc3)c2cc1OC returned ATXN2 expr inh inconclusive, Six1-Eya2 blk -1.1, CtBP-E1A inh -0.9, HepG2 tox 22.4µM* and TGFb inhibitor 7.0%.
For O=C1c2ccccc2C(=O)c2c(NCc3cccnc3)cccc21 the results were ATXN2 expr inh 8.8%, Six1-Eya2 blk inconclusive, CtBP-E1A inh -8.2, HepG2 tox -20.9%, TGFb inhibitor -19.4% and S2 tox inactive.
Cc1ccccc1OCc1n(CC(=O)OC2CC(C)CCC2C(C)C)c2ccccc2[n+]1C (stereo not drawn) was read as ATXN2 expr inh inconclusive, Six1-Eya2 blk -0.2, CtBP-E1A inh -5.9, HepG2 tox 15.8µM*, TGFb inhibitor 7.94µM* and S2 tox 25.1µM*.
Screening COc1cc2[nH]c(=S)nc(NCc3cccnc3)c2cc1OC returned ATXN2 expr inh -5.2%, Six1-Eya2 blk -69.1*, CtBP-E1A inh -81.6*, HepG2 tox -8.5%, TGFb inhibitor -2.7% and S2 tox inactive.
Screening CCSC1=NC(=O)/C(=C2/C=Cc3ccccc3N2CC)S1 returned ATXN2 expr inh 12.1%, Six1-Eya2 blk -79.1*, CtBP-E1A inh -74.2*, HepG2 tox -50.9%, TGFb inhibitor 0.0% and S2 tox inconclusive.
CN1CCN(C(=O)c2ccc(S(=O)(=O)N(C)c3ccccc3)cc2)CC1 was read as Six1-Eya2 blk -1.6, CtBP-E1A inh 2.3, HepG2 tox 1.7%, TGFb inhibitor 0.4% and S2 tox inactive.
For O=C(Nc1ccccc1)C1=C[C@H](c2ccc(C(F)(F)F)cc2)C[C@H](OCc2ccc(CO)cc2)O1 the results were ATXN2 expr inh inconclusive, Six1-Eya2 blk -8.9, CtBP-E1A inh -4.1, HepG2 tox -32.4%, TGFb inhibitor 12.6µM* and S2 tox inconclusive.
For O=C1c2[nH]nc(-c3ccccc3O)c2C(c2ccccc2F)N1Cc1cccnc1 (stereo not drawn) the results were ATXN2 expr inh -8.4%, HepG2 tox -35.5%, TGFb inhibitor -14.9% and S2 tox inactive.
For CCN(CC)CCN the results were ATXN2 expr inh 2.9% and S2 tox inactive.
For [O-][N+]12CCCc3cccc(c31)CCC2 the results were HepG2 tox -3.9% and TGFb inhibitor -17.9%.
`COc1cc(=O)n2c(c1C(=O)NCc1nonc1C)CCN(Cc1c[nH]c3ccccc13)CC2` gave S2 tox inactive.
For CN=c1scc(-c2ccccc2F)n1/N=C/c1ccc(O)c(O)c1O the results were ATXN2 expr inh 34.1%, Six1-Eya2 blk -74.5*, CtBP-E1A inh inconclusive, HepG2 tox 5.6%, TGFb inhibitor inconclusive and S2 tox inactive.
Screening CC(=O)Nc1ccc(C(C)=NNC(=O)C2CCCC2)cc1 returned ATXN2 expr inh 12.2%, Six1-Eya2 blk 8.9, CtBP-E1A inh 8.4, HepG2 tox -5.1%, TGFb inhibitor 0.2% and S2 tox inactive.
Screening Cc1ccccc1NC(=O)c1ccc([N+](=O)[O-])o1 returned ATXN2 expr inh -16.6%, Six1-Eya2 blk 8.0, CtBP-E1A inh -0.4, HepG2 tox -34.5%, TGFb inhibitor 15.8µM* and S2 tox inactive.
Cc1cc(C)c2c(=O)n(CC(=O)NCCCN3CCOCC3)sc2n1 was read as ATXN2 expr inh 14.7%, Six1-Eya2 blk -0.1, CtBP-E1A inh 2.8, HepG2 tox 4.8%, TGFb inhibitor 6.5% and S2 tox inactive.
